# Reference: PubChem BioAssay
# Several values for one entry are separate records, joined by “and”; a condition that tells them apart may be missing. Equal values may be shown once. Values without a mark were called inactive. Activity calls are given as the source filed them.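 The calls were made as follows, unless noted: active = mean inhibition over 43.08%, the solvent-only control mean plus 3 SD; inactive = the rest.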
# Assays:
# [1] = biological target: Nuclear receptor coactivator 3 (Homo sapiens) (UniProt Q9Y6Q9); experiment: SRC3 coactivator transcriptional activity inhibitors, confirmation, cell-based, luminescence, quadruplicate (AID 588792); details: HEK293 GAL4-SRC3 luciferase reporter, at 3.6 µM, active compounds read high;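 also: 0% = DMSO treated cells and 100% = gossypol at 36 µM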
# Sequence of Nuclear receptor coactivator 3 (Homo sapiens) (Q9Y6Q9 whole entry, looked up, the tested form may be a part): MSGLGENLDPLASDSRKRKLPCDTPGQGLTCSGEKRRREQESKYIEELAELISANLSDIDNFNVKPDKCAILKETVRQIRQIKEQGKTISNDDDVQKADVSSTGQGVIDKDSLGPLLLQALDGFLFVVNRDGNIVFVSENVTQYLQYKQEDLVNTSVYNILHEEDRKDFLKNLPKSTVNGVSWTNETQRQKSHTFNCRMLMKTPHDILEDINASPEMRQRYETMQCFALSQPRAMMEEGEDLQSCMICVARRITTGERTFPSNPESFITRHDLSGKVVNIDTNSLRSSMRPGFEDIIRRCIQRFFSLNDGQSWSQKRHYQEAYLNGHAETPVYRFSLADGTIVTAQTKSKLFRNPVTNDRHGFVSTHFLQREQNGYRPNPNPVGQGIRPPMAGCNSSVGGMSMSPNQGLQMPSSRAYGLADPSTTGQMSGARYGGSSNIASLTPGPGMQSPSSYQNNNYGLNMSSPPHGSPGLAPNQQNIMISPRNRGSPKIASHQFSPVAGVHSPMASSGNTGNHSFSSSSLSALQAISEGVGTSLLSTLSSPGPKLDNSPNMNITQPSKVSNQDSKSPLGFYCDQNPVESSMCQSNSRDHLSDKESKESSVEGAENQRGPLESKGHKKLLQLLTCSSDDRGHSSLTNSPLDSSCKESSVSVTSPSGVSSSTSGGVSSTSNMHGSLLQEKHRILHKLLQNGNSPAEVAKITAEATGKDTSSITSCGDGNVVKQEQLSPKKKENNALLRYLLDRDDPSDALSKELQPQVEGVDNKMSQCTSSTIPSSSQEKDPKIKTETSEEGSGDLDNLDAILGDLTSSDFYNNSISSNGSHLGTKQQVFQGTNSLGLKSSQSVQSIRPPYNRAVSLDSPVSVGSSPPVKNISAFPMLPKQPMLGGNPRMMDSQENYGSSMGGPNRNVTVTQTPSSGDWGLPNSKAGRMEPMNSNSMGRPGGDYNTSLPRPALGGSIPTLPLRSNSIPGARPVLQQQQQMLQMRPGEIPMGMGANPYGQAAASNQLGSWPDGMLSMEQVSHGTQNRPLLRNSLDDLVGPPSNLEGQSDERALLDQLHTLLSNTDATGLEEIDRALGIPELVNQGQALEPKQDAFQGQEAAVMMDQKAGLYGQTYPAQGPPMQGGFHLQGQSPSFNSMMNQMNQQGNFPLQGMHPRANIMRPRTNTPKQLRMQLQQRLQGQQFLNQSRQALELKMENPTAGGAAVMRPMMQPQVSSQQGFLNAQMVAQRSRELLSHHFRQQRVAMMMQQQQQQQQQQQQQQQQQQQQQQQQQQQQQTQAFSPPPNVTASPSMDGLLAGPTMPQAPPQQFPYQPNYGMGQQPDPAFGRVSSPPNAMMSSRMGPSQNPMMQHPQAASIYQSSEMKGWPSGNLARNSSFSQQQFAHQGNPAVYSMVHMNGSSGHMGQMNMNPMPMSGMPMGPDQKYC
# [2] = tested on: transactivating tegument protein VP16 (Human herpesvirus 1), Gal4-VP16 luciferase reporter; experiment: VP16 transactivation inhibitors, counter-screen for SRC3 inhibitor project, cell-based, luminescence, high throughput (AID 588794; in the data active = inhibition above about 30%); details: mammalian cells, VP16-driven luciferase reporter luminescence; at 3.6 µM; active compounds read high
# [3] = biological target: Nuclear receptor coactivator 1 (Homo sapiens) (UniProt Q15788); experiment: SRC1 coactivator transcriptional activity inhibitors, confirmation, cell-based, luminescence, quadruplicate (AID 588820;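 active = mean inhibition above 46.68%, the untreated control wells mean plus 3 SD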;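 also: 0% = DMSO wells and 100% = gossypol 36 µM treated wells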); details: HEK293 GAL4-SRC1 luciferase reporter, at 3.6 µM, active compounds read high
# Sequence of Nuclear receptor coactivator 1 (Homo sapiens) (Q15788 whole entry, looked up, the tested form may be a part): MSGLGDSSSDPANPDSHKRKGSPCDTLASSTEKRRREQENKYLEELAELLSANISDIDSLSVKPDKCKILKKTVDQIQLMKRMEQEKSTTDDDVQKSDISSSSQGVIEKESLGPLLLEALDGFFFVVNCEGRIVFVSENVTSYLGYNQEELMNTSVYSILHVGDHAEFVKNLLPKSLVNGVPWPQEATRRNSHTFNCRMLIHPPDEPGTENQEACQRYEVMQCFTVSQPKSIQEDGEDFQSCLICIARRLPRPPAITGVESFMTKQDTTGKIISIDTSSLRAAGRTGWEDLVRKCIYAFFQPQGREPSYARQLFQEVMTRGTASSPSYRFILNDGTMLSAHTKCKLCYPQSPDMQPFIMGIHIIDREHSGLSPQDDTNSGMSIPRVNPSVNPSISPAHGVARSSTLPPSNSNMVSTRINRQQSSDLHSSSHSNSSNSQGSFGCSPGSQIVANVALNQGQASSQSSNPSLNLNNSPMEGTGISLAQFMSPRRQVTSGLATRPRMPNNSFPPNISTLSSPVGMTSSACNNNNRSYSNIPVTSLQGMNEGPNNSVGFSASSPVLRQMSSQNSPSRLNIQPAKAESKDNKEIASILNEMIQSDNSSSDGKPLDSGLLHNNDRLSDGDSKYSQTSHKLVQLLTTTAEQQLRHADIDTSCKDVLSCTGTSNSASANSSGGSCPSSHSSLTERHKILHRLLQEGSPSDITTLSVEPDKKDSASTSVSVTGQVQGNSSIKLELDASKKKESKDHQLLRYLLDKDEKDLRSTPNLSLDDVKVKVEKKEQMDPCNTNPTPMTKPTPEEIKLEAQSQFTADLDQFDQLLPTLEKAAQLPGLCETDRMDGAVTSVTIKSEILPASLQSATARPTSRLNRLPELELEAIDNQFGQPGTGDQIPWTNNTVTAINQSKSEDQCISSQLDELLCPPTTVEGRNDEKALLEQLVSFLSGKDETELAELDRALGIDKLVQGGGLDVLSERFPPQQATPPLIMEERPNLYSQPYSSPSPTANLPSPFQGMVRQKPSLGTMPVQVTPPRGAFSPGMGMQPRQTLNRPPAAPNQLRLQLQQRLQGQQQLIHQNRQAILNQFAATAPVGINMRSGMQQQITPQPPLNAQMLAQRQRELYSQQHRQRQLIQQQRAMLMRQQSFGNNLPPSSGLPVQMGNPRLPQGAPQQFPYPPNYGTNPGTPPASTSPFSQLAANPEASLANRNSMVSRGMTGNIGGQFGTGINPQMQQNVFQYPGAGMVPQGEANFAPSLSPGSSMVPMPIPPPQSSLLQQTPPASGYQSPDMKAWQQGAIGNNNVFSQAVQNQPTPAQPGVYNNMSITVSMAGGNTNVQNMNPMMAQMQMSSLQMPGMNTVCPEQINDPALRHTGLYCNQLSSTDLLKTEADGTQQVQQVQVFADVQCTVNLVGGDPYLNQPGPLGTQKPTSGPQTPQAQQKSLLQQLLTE
# [4] = VP16 transactivation inhibitors, counter-screen for SRC1 inhibitor project, cell-based, luminescence, high throughput (AID 588824; in the data active = inhibition above about 25%); details: cell-based VP16 transactivation luciferase luminescence; at 3.6 µM; active compounds read high
# [5] = StAR promoter reporter inhibitors, counter-screen for LRH-1 inverse agonist project, cell-based, luminescence, high throughput (AID 651611; in the data active = inhibition above about 28%); details: StAR promoter luciferase reporter counterscreen, at 3.6 µM, active compounds read high
# [6] = biological target: Nuclear receptor subfamily 5 group A member 2 (Homo sapiens) (UniProt O00482); experiment: LRH-1 (NR5A2) inverse agonists, retest, confirmation, cell-based, luminescence (AID 651613; in the data active = inhibition above about 42%;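 also: HEK293T cells co-transfected with LRH-1 and StAR promoter luciferase reporter; 0% = vehicle wells and 100% = parental cells lacking receptor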); details: cell-based LRH-1 luciferase reporter, inverse agonism; at 3.6 µM; active compounds read high
# [7] = biological target: Steroidogenic factor 1 (Homo sapiens) (UniProt Q13285); experiment: SF1 (NR5A1) inverse agonists, counter-screen for LRH-1 inverse agonist project, cell-based, luminescence, high throughput (AID 651614; in the data active = inhibition above about 44%;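 also: cells cotransfected with StAR promoter reporter and SF1 expression vector; 0% = vehicle on cells with receptor and 100% = vehicle on cells lacking receptor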); details: cell-based SF1 luciferase reporter, at 3.6 µM, active compounds read high
# Sequence of Steroidogenic factor 1 (Homo sapiens) (Q13285 whole entry, looked up, the tested form may be a part): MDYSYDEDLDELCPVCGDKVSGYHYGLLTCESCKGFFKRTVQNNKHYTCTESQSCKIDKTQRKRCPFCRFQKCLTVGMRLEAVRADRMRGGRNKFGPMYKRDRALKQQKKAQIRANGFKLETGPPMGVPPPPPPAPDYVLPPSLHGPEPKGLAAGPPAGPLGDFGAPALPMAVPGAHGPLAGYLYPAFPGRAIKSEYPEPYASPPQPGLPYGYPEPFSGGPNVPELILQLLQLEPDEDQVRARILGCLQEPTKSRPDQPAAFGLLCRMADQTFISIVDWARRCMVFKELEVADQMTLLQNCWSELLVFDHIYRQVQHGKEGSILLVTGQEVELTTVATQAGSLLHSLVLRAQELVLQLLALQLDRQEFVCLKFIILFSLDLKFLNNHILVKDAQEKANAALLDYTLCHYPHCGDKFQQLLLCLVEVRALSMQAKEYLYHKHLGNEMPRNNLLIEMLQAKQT
# [8] = VP16 transactivation reporter inhibitors, counter-screen for LRH-1 inverse agonist project, cell-based, luminescence, high throughput (AID 651615; in the data active = inhibition above about 33%); details: Gal4-VP16 luciferase reporter cells, at 3.6 µM, active compounds read high
# [9] = tested on: transactivating tegument protein VP16 (Human herpesvirus 1); experiment: VP16 transactivation reporter inhibitors, counter-screen for SRC2 inhibitor project, cell-based, luminescence, single concentration (AID 652007; in the data active = inhibition above about 36%); details: cell-based VP16 transactivation luciferase reporter, at 8.9 µM, active compounds read high
# [10] = biological target: Nuclear receptor coactivator 2 (Homo sapiens) (UniProt Q15596); experiment: SRC2 coactivator transcriptional activity inhibitors, confirmation, cell-based, luminescence, HEK293, triplicate (AID 652008;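 active = mean inhibition above 46.5%, the solvent-only control mean plus 3 SD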;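 also: 0% = DMSO-treated cells and 100% = Gossypol at 36 µM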); details: HEK293 GAL4-SRC2 luciferase reporter, at 8.9 µM, active compounds read high
# Sequence of Nuclear receptor coactivator 2 (Homo sapiens) (Q15596 whole entry, looked up, the tested form may be a part): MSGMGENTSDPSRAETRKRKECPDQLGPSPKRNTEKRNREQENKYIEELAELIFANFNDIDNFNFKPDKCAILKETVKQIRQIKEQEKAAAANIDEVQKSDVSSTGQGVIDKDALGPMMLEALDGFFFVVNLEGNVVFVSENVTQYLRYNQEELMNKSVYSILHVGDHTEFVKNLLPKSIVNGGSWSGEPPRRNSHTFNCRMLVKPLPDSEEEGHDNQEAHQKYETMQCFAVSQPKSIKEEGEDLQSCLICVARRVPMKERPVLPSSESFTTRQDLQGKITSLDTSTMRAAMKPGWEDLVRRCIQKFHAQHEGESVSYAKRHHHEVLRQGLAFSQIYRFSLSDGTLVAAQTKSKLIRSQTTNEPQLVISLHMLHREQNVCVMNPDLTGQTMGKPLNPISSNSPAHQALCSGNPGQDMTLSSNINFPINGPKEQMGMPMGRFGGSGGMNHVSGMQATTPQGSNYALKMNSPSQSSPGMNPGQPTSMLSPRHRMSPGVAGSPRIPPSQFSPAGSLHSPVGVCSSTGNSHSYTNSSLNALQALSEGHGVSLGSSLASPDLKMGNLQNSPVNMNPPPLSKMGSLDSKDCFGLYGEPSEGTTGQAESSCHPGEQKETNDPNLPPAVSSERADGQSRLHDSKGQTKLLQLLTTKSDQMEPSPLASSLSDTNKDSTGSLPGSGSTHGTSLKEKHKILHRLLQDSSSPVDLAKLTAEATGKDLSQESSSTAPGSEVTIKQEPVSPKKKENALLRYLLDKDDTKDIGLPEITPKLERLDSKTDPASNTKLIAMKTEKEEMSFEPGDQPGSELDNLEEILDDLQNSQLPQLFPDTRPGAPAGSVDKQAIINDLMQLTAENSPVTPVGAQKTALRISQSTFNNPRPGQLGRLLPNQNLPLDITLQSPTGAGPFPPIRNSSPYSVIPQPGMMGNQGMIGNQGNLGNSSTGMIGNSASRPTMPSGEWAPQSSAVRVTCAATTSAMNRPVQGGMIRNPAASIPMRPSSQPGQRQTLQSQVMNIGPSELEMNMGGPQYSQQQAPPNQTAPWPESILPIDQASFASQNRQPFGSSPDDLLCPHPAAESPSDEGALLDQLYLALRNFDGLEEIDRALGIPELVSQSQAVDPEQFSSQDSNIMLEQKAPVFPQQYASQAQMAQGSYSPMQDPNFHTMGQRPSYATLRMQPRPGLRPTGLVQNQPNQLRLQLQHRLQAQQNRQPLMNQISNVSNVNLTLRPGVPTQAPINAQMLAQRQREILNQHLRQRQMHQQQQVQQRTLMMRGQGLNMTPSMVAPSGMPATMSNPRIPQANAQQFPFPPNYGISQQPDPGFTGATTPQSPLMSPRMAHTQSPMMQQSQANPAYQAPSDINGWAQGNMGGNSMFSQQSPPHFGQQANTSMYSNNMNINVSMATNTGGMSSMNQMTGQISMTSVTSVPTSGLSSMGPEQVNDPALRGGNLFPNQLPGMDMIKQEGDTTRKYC
Compound,inhibition [1],inhibition [2],inhibition [3],inhibition [4],inhibition [5],inhibition [6],inhibition [7],inhibition [8],inhibition [9],inhibition [10]
C[C@@H]1O[C@@H](O[C@H]2C[C@@H](O)[C@]3(CO)[C@@H]4C(CC[C@]3(O)C2)[C@@]2(O)CC[C@H](C3COC(=O)C3)[C@@]2(C)C[C@H]4O)[C@H](O)[C@H](O)[C@H]1O (some centres undefined),87.8% (active),47.1% (active),5.8%,54.1% (active),92% (active),100% (active),85.2% (active),56.4% (active),,
CC(=NCc1ccc(F)cc1)c1c(O)n(C)c(=O)n(C)c1=O,11%,49.6% (active),12.8%,49.7% (active),39.6% (active),51.4% (active),73% (active),62.8% (active),,
Cc1cccc(C)c1-n1nnnc1C(c1cc2ccccc2o1)N1CCC(n2c(=O)[nH]c3ccccc32)CC1 (centres undefined),23.8%,41.3% (active),7.31%,25.9% (active),,,,,,
O=C1/C(=C/c2ccccc2)C[C@@]2(O)[C@H]3Cc4ccc(O)c5c4[C@@]2(CCN3CC2CC2)C1O5 (some centres undefined),92.8% (active),73.1% (active),85.4% (active),73.2% (active),,,,,,
O=[N+]([O-])c1ccc(N2CCOCC2)c2c1no[n+]2[O-],82.4% (active),62.9% (active),23%,62.2% (active),94.1% (active),101% (active),92.6% (active),70.7% (active),,
CC(=O)c1c(C)n(C2CCCCC2)c2ccc(O)cc12,81.2% (active),58.5% (active),68.4% (active),60.2% (active),,,,,,
CCCc1nc2ccc(Br)cc2c(=O)n1-c1ccc([N+](=O)[O-])c(C(F)(F)F)c1,-13%,11.2%,13.3%,14.8%,,,,,,
CN(C)c1ccc(/C=C/c2cc[n+](C)c3ccccc23)cc1,55.9% (active) and 45.3% (active),74% (active) and 71.3% (active),40.2% and 45.5%,77.9% (active) and 78.6% (active),72.7% (active) and 74.2% (active),102% (active) and 107% (active),86.9% (active) and 89.7% (active),82% (active) and 84% (active),,
COc1cccc(C(c2nnnn2-c2ccc3c(c2)OCCO3)N2CCC(n3c(=O)[nH]c4ccccc43)CC2)c1OC (centres undefined),26.6%,35.9% (active),-22.4%,24.7%,,,,,,
CC1C(OC(=O)CCC(=O)NC(C)(C)CO)O[C@H]2OC3(C)CC[C@H]4[C@H](C)CCC1C24OO3 (some centres undefined),55.9% (active),79.9% (active),51.9% (active),81.2% (active),76.2% (active),101% (active),91% (active),84% (active),,
O=c1[nH]c2ccccc2n1C1CCN(C(CCc2ccccc2)c2nnnn2C2CCCC2)CC1 (centres undefined),23.4%,7.82%,-2.66%,10.8%,,,,,,
O=c1[nH]c2ccccc2n1C1CCN(C(c2ccccc2)c2nnnn2-c2ccc3c(c2)OCCO3)CC1 (centres undefined),41.3%,14.1%,-15.1%,16.1%,,,,,,
Cc1cc(-c2ccccc2)cc(-c2ccccc2)[n+]1CCc1ccccc1,37.8%,52.1% (active),27.1%,51.7% (active),51.1% (active),91.6% (active),75.2% (active),73.2% (active),,
Cc1ccccc1-[n+]1c(-c2ccccc2)cc(-c2ccccc2)cc1-c1ccccc1,69.8% (active),86% (active),71.6% (active),84.6% (active),83.2% (active),109% (active),95.3% (active),94.7% (active),,
C=CCn1c(O)c(C(C)=NCc2cc(OC)cc(OC)c2)c(=O)[nH]c1=O,49.6% (active),28.2%,43%,24.5%,42.4% (active),66.4% (active),57.7% (active),43.6% (active),,
CC1CC(C)(O)CC(C(O)CC2CC(=O)NC(=O)C2)C1=O (centres undefined),96.7% (active),95.7% (active),89.7% (active),94.9% (active),96.2% (active),110% (active),98.5% (active),98.1% (active),,
CCN1/C(=C/C=C/C2=[N+](CC)c3ccccc3C2(C)C)C(C)(C)c2ccccc21,97.1% (active),87.3% (active),51.5% (active),87.5% (active),86.7% (active),110% (active),96.1% (active),96.7% (active),,

Compound,inhibition [1],inhibition [2],inhibition [3],inhibition [4],inhibition [5],inhibition [6],inhibition [7],inhibition [8],inhibition [9],inhibition [10]
CSCCC(c1nnnn1-c1ccc2c(c1)OCCO2)N1CCC(n2c(=O)[nH]c3ccccc32)CC1 (centres undefined),15%,14.7%,-22.6%,20.9%,,,,,,
O=c1[nH]c2ccccc2n1C1CCN(C(CCc2ccccc2)c2nnnn2C2CCCCC2)CC1 (centres undefined),11.8%,12.5%,2.31%,-5.85%,,,,,,
CC(=O)OC1C(=O)OCC23CCC4(C)OC4C2OC2CC(OC(=O)C=CC=CC(=O)OCCC1C)C3(C)C21CO1 (centres undefined),98.1% (active),96.5% (active),96.7% (active),96.3% (active),96.8% (active),110% (active),98.6% (active),95.3% (active),,
CN(C)c1ccc(/C=C/C=C/c2sc3ccccc3[n+]2C)cc1,22.8%,38.5% (active),27.4%,30.4% (active),35.2% (active),54.1% (active),63% (active),56.9% (active),,
COC(=O)C12OCC34C(CC5C(C)=C(O)C(=O)CC5(C)C3C(O)C1O)OC(=O)C(OC(=O)/C=C(\C)C(C)C)C24 (centres undefined),99% (active),97.6% (active),98.1% (active),97.7% (active),96.7% (active),110% (active),98.9% (active),97.9% (active),,
Cc1ccc(-c2cc(-c3ccc(C)cc3)[n+](-c3ccccc3)c(-c3ccc(C)cc3)c2)cc1,79.8% (active),82.6% (active),48.3% (active),80.6% (active),84.5% (active),111% (active),94.8% (active),95% (active),,
CC(C)c1oc(=O)cc2c1[C@@H](O)[C@H]1OC(=O)[C@@]3(C)CC[C@@H](O)[C@@]2(C)C13 (some centres undefined),40.9%,7.55%,-2.23%,10%,71.4% (active),86.2% (active),72.3% (active),53.6% (active),,
CCC(C)NC(=O)CCC(=O)OC1O[C@H]2OC3(C)CC[C@H]4[C@H](C)CCC(C1C)C24OO3 (some centres undefined),63.7% (active),83.6% (active),47.4% (active),82% (active),75% (active),102% (active),91.8% (active),84.7% (active),,
C[C@]12CCC3C(CCC4=CC(O)CC[C@@]43/C=N/O)C1(O)CCC2C1=CC(=O)OC1 (some centres undefined),95.1% (active),79.7% (active),49.1% (active),77.8% (active),94.8% (active),108% (active),97% (active),82.5% (active),63.6% (active),11.4%
COc1ccc(-[n+]2c(-c3ccccc3)cc(-c3ccc(C)cc3)cc2-c2ccccc2)cc1,85.5% (active),87.3% (active),71.9% (active),88.3% (active),82.7% (active),111% (active),96.9% (active),98.2% (active),,
O=C1NC2C(=CC(O)C(O)C2O)c2cc3c(cc21)OCO3 (centres undefined),97.1% (active),96.6% (active),88.5% (active),96.3% (active),94% (active),109% (active),96.7% (active),95.6% (active),73.8% (active),76.2% (active)
Cc1ccc(-c2cc(-c3ccccc3)cc(-c3ccccc3)[n+]2-c2ccccc2)cc1,86.4% (active),89.9% (active),67.6% (active),85.6% (active),83.6% (active),110% (active),91.4% (active),95.2% (active),70% (active),61.8% (active)
CCC(C)(O)C(=O)OC1C(=O)OC2CC3C(C)=CC(O)C(O)C3(C)C3C4(O)OCC23C1C(C)C4O (centres undefined),38.8%,65.8% (active),36.7%,72% (active),79.5% (active),103% (active),92.4% (active),87% (active),,
CC1=CC2OC3CC4OC(=O)C=CC=CC(C(C)O)OCC(O)C5(C)OC5C(=O)OCC2(CC1O)C4(C)C31CO1 (centres undefined),98.6% (active),96.2% (active),96.5% (active),95.1% (active),94.8% (active),108% (active),96.5% (active),96.2% (active),82.1% (active),73.5% (active)
Cc1ccc(-c2cc(-c3ccc(C)cc3)[n+](C)o2)cc1,62.4% (active),47.2% (active),-3.35%,47.1% (active),27.6%,78.7% (active),65.7% (active),67.3% (active),,
CC[n+]1c(/C=C/N(C)c2ccccc2)sc2ccc(Cl)cc21,28.9%,46.1% (active),30.4%,48.8% (active),23.7%,83.7% (active),73.4% (active),75% (active),,
c1ccc(-c2cc(-c3ccccc3)[n+](-c3ccccc3)c(-c3ccccc3)c2)cc1,61.7% (active),75.9% (active),49.1% (active),81.6% (active),69.6% (active),104% (active),81.3% (active),89.4% (active),,
